Assay [1] deals with T1, Aspartate--tRNA(Asp/Asn) ligase (Mycobacterium tuberculosis (strain ATCC 25618 / H37Rv)) (UniProt P9WFW3).
T1 sequence (whole entry): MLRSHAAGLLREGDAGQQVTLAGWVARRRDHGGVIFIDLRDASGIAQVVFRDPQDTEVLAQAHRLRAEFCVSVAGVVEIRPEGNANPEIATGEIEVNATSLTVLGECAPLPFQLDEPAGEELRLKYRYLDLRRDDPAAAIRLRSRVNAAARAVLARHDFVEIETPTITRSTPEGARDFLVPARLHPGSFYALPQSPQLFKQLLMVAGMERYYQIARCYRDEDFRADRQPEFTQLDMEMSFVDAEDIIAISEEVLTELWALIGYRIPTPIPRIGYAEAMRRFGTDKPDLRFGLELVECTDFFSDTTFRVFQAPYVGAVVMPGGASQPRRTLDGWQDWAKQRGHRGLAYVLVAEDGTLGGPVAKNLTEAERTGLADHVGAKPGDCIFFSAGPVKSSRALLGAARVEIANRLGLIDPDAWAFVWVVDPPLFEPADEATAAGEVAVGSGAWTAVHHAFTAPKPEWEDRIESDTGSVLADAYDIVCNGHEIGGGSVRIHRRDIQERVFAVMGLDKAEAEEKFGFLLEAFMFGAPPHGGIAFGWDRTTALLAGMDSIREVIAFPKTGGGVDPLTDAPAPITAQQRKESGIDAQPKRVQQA
The assay can be described thus: Assay for Asp RNA synthetase-1 from Mycobacterium tuberculosis. The arrangement: scale not given: direction of the effect not stated beside the values. Conditions: 30 µM. Format: functional.

The target in assay [2] is Shiga toxin 2 (Escherichia coli O157:H7) (UniProt P09385+P09386). The assay can be described thus: E. coli 0.157:H7 Shiga Toxin SOP - stx2 screening assay. It counts as functional. The arrangement: scale not given: direction of the effect not stated beside the values. The note with it: 30 µM.

The structures appear in SMILES notation.

With `COc1cccc(CN2CCCCCC2c2cccc(C)c2)c1O` (configuration not stated), the Percent Effect was -0.481% in assay [1] and -68.7% in assay [2].
The corresponding values for `COCc1nc(C(=O)N2CCCC(n3cccn3)C2)cs1` (configuration not stated) are -1.71% and -22.6%.
The like results for `Cc1ccc(N2CCCN(C(=O)C3(C#N)CCCCC3)CC2)nn1` were, in that order, -0.989% and 4.54%.
The like results for `Cc1n[nH]c(C)c1C1COCCN1C(=O)Cc1cccc(F)c1` (configuration not stated) were, in that order, 3.85% and -14.1%.
Take `CS(=O)(=O)c1cccc(C(N)c2ccc(F)c(F)c2)c1` (configuration not stated): the Percent Effect in assay [1] was -1.19%; in assay [2], -2.5%.
Regarding `CC(C)c1nc(C2CCCN2CC(=O)Nc2nncs2)no1` (configuration not stated), the results for the Percent Effect in assay [1] and in assay [2] were -6.57% and 9.9%, respectively.
The corresponding values for `Cc1nc(C)n(C2CCCN(C(=O)Cc3n[nH]c4ccccc34)C2)n1` (configuration not stated) are 2.55% and -3.54%.
Regarding `CC(O)CN(CC(=O)NC(=O)NCC(F)(F)F)c1ccccc1` (configuration not stated), the Percent Effect was -7.32% in assay [1] and 29.2% in assay [2].
The corresponding values for `CC(C)COC(C)C(=O)NCc1cc(F)cc(F)c1` (configuration not stated) are -4.79% and 27.6%.
The corresponding values for `Cc1cc(C)c2cc(CNCC3CCCO3)c3nn(C)c(=O)n3c2c1` (configuration not stated) are 1.03% and 3.55%.
On to `NC(=O)CC1CCN(C(=O)NCc2ccccc2-n2cccn2)CC1`, for which the figures for the Percent Effect in assay [1] and in assay [2] were -3.48% and -4.75%, respectively.
As to `CC(NC(=O)c1ccc2c(c1)OCC(=O)N2)c1ccccc1F` (configuration not stated), the figures for the Percent Effect in assay [1] and in assay [2] were 7.05% and 24%, respectively.
Take `CCC1=N[C@@]2(CC[C@@H]3CN(Cc4ccccc4F)C[C@@H]32)C(=O)N1CC`: the Percent Effect in assay [1] is 3.79%; in assay [2] it was -13.9%.
`CCN1CC2(CCNCC2)COc2ccccc2S1(=O)=O`: the values for the Percent Effect in assay [1] and in assay [2] were -1.28% and -27.7%, respectively.
Take `CC(=O)NCC(=O)N1CCn2cc(CN3CCN(C)CC3)nc2C1`: the values for the Percent Effect in assay [1] and in assay [2] were 1.6% and -27.6%, respectively.
The like results for `NC(=O)C1CN(C(=O)Nc2ccccc2N2CCCCCC2)CCO1` (configuration not stated) were, in that order, 0.991% and 7.25%.
Regarding `CC(OCC(F)(F)F)C(=O)N1CCCCC1` (configuration not stated), the figures for the Percent Effect in assay [1] and in assay [2] were 1.09% and -2.39%, respectively.
As to `Cc1nc(Cn2nc(C3CCNCC3)n(Cc3ccccc3)c2=O)no1`, the Percent Effect in assay [1] was -2.53%; in assay [2], -3.49%.
The corresponding values for `Cc1cnn(C2CCCN(C(=O)c3ccnc(N(C)C)c3)C2)c1` (configuration not stated) are -5.57% and -16.8%.
On to `CCc1nnc2n1CCN(C(=O)Cc1csc(-c3ccco3)n1)C2`, for which the Percent Effect in assay [1] is -2.26%; in assay [2], -3.06%.
`N#CCCN(CCC#N)C(=O)CN1CCCC1Cc1cccc(F)c1` (configuration not stated): the Percent Effect in assay [1] is 5.73%; in assay [2], -0.707%.
As to `CN1CC(=O)N(c2cccnc2)CC12CCN(C(=O)c1cccnc1)C2` (configuration not stated), the Percent Effect in assay [1] was 4.16%; in assay [2] it was -12%.
In the case of `Cc1nonc1CC(=O)N1C[C@@H]2CC[C@H](C1)N(Cc1ccccc1)C2=O`, the Percent Effect in assay [1] was found to be 1.39%; in assay [2], 2.88%.
Turning to `Cc1noc(C2CCCN(C(=O)c3ccc(Br)cc3F)C2)n1` (configuration not stated), the Percent Effect was -4.41% in assay [1] and 20.7% in assay [2].
With `Cn1cc(CCNC(=O)NCc2nnc3n2CCC3)cn1`, the Percent Effect in assay [1] is -2%; in assay [2], 5.89%.
The corresponding values for `O=C(NCCCN1CCc2ccccc2C1)c1cccnc1O` are -2.28% and -68.5%.
The like results for `Cn1c(Cn2cccn2)nnc1C1CCCN(c2ccncc2F)C1` (configuration not stated) were, in that order, -0.254% and -2.56%.
The corresponding values for `CCc1nnc2n1CCN(Cc1nc(-c3ccoc3)no1)C2` are -5.61% and -17.8%.
With `CCOc1ccc(S(=O)(=O)NCc2cccnc2N(C)C)cc1`, the Percent Effect was 1.46% in assay [1] and -16.7% in assay [2].
The corresponding values for `O=C(CN1CCCCCCC1=O)NCc1ccccn1` are -0.137% and -35.3%.
For `O=C(NCc1ccccn1)Nc1cc(C(F)(F)F)c[nH]c1=O`, the Percent Effect is 1.37% in assay [1] and -24.9% in assay [2].
With `COc1ncc(C2(O)CCN(Cc3c(F)cccc3F)CC2)c(OC)n1`, the Percent Effect in assay [1] is 2.49%; in assay [2], 71.8%.
The corresponding values for `CS(=O)(=O)N1CCOC2(CCCN(c3cnccn3)C2)C1` (configuration not stated) are -5.91% and -3.98%.
Consider `Cc1ccc(NC(=O)NC(C)c2nc[nH]n2)cc1` (configuration not stated), for which the values for the Percent Effect in assay [1] and in assay [2] were 4.39% and 5.92%, respectively.
The like results for `Cc1cc(CC(=O)N(CC2CN(C)CCO2)c2nccs2)no1` (configuration not stated) were, in that order, -0.67% and -18.7%.
The like results for `O=C(C1CCC1)N1CCn2c(COc3ncccn3)nnc2C1` were, in that order, -0.503% and -1.29%.
As for `Cc1nccn1Cc1nnc(C2CCCN(Cc3cccnc3)C2)n1C` (configuration not stated), the Percent Effect in assay [1] is -2.79%; in assay [2] it was 4.73%.
The corresponding values for `Cc1cccc2c1cnn2CCCNC(=O)C(C)C` are 11.8% and -9.88%.
The corresponding values for `CN(CCN1CCCCC1)C(=O)c1cc(CN2CCOCC2)on1` are 5.72% and -1.02%.
The corresponding values for `CCc1nc(CN2CCCC(NCc3ncc(C(C)(C)C)o3)C2)no1` (configuration not stated) are 5.85% and 2.13%.
`CC(C)Nc1nc(N2CCOCC2)nc2c1CN(CC(=O)N(C)C)CC2`: the Percent Effect in assay [1] was 12.1%; in assay [2], -23.6%.
The like results for `Cc1nc(C)c(C(=O)NCCNc2ncccc2C#N)s1` were, in that order, 0.324% and -20.6%.
The corresponding values for `CCCc1nc(CN2CCN(Cc3noc(CCC)n3)CC2)no1` are -5.2% and -39.2%.
The like results for `NC(=O)C1CCN(C(=O)NCc2ccccc2Cn2cncn2)CC1` were, in that order, 2.04% and 1.76%.
For `CC(=O)Nc1nc(C(=O)Nc2ccc(F)cc2)cs1`, the Percent Effect is -0.259% in assay [1] and -5.87% in assay [2].
The corresponding values for `O=C(Cc1cccs1)N1CC[C@H]2[C@@H]1CCC(=O)N2c1cccnc1` are -1.62% and -9.24%.
On to `COc1ccnc(N2CCN(C(=O)c3cnn(C)c3C3CC3)CC2)n1`, for which the Percent Effect in assay [1] was -3.2%; in assay [2], 11.7%.
The like results for `CSCCC(=O)N1CCC(Oc2cc(C)ccc2F)(C(=O)O)CC1` were, in that order, -1.34% and -3.19%.
Regarding `CCOCCn1nc(C)cc1C(=O)N1CCOCC(CO)C1` (configuration not stated), the values for the Percent Effect in assay [1] and in assay [2] were -1.08% and -28%, respectively.
The corresponding values for `CN(C(=O)c1cccc(C(=O)NCC(F)(F)F)c1)c1ccccc1` are -2.65% and -62.9%.
Turning to `CNS(=O)(=O)c1cccc(CNC(=O)c2c(C)nn(C)c2C)c1`, the results for the Percent Effect in assay [1] and in assay [2] were -4.44% and 8.19%, respectively.

(Values after ChEMBL document CHEMBL3988442, “University of Dundee, Small-Polar-MMV Screening Library” (2021).)
